G9a inh: qHTS Assay for Inhibitors of Histone Lysine Methyltransferase G9a | AID 504332, 2011 | G9a H3K9 monomethylation, AlphaScreen, 2 h | actives 8.8% (n = 350,000) | Histone-lysine N-methyltransferase EHMT2 (Homo sapiens), Q96KQ7 | Potency, µM (top dose mostly 102 µM), for the others: at the top dose activity, negative = inhibition, hits mostly inhibitors; further: potency means the concentration at half of the fitted maximal effect; on the % scale 0 is the no-effect control and ±100 the full control effect; nearly all actives have a fitted effect of over 75% in size
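G9a (20 nM) was preincubated 15 min with compound, then reacted 2 h at room temperature with 500 nM biotin-H3K9 peptide and 20 µM SAM. Monomethyl-H3K9 detected by AlphaScreen using anti-H3K9me1 antibody.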
HP1b binding inh: HTS for Inhibitors of HP1-beta Chromodomain Interactions with Methylated Histone Tails. AlphaScreen HP1-beta / biotin-H3K9me3 peptide binding. Potency, µM (top dose mostly 114 µM), without a hit: at the highest dose activity change, negative = inhibition, hits mostly inhibitors. Chromobox protein homolog 1 (Homo sapiens), P83916. actives 0.56% (n = 390,000); further: potency means the concentration at half of the fitted maximal effect; nearly all actives have a fitted effect of over 70% in size
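AlphaScreen: HP1-beta (50 nM) preformed 30 min with biotin-H3(1-18)K9me3 peptide (50 nM) in PBS pH 7.4, 0.01% Tween-20. Compound added for 30 min at RT, then streptavidin donor/nickel chelate acceptor beads (10 ug/mL) for 30 min.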
PI5P4Ka inh: qHTS for Inhibitors of phosphatidylinositol 5-phosphate 4-kinase (PI5P4K) | actives 1.2% (n = 330,000) | Phosphatidylinositol 5-phosphate 4-kinase type-2 alpha (Homo sapiens), P48426 | PI5P4Kalpha enzyme, ADP-Glo luminescence, 60 min; active compounds read low | max response, % | AID 652105, 2013; active means max response of -50% or lower; inconclusive means between -30% and -50%; inactive means -30% or higher; further: value at the top dose of about 77 µM; on the % scale 0 is the no-effect control and ±100 the full control effect
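qHTS, 1536-well: enzyme/substrate mix, compound by pin tool, 5 microM ATP final; RT 60 min; ADP-Glo reagents 1 (45 min) then 2 (30 min); luminescence.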
JMJD2A Tudor inh: qHTS Assay for Inhibitors of JMJD2A-Tudor Domain. Lysine-specific demethylase 4A (Homo sapiens), O75164. AlphaScreen JMJD2A-Tudor / H3K4me3 peptide binding. Potency, µM (series often up to 114 µM), without a hit: at the highest dose activity change, negative = inhibition, hits mostly inhibitors. actives 4.4% (n = 390,000); further: potency means the concentration at half of the fitted maximal effect; on the % scale 0 is the no-effect control and ±100 the full control effect; nearly all actives have a fitted effect of over 50% in size
Target sequence (O75164 whole entry, looked up, the tested form may be a part): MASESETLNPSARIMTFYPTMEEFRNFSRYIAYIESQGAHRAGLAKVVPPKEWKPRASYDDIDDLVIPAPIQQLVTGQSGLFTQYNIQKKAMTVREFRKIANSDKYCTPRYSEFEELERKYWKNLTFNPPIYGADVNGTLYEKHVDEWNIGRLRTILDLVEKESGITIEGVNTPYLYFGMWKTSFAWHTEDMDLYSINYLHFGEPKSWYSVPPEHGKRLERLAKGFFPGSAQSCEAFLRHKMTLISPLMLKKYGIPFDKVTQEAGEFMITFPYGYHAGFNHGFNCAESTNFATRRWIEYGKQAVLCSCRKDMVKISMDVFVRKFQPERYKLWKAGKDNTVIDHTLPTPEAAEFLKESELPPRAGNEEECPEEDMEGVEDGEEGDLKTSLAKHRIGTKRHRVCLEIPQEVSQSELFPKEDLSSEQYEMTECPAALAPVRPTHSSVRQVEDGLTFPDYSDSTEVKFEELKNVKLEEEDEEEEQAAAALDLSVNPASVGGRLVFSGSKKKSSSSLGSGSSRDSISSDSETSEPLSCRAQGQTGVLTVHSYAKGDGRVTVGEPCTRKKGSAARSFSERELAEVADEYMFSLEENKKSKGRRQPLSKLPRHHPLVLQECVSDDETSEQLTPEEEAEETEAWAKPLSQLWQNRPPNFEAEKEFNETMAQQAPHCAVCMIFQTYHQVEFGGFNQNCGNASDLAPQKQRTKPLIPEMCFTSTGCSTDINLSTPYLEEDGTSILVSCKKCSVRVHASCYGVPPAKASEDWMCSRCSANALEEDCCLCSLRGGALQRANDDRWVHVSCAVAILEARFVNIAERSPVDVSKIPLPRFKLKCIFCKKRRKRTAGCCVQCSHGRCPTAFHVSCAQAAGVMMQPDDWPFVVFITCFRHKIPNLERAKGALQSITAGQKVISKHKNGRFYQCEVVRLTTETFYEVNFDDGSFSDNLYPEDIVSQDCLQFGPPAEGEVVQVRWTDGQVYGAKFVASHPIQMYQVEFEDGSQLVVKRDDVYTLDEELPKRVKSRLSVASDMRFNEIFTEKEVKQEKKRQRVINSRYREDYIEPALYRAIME
L3MBTL1 block: qHTS Assay for the Inhibitors of L3MBTL1 | actives 0.66% (n = 230,000) | Lethal(3)malignant brain tumor-like protein 1 (Homo sapiens), Q9Y468 | Potency, µM (series often up to 57.1 µM), for inactives: at the highest dose activity, negative = inhibition, usual class: inhibitors | AlphaScreen L3MBTL1–H3K9me1 peptide binding; further: potency means the concentration at half of the fitted maximal effect; on the % scale 0 is the no-effect control and ±100 the full control effect; nearly all actives have a fitted effect of over 60% in size
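L3MBTL1 50 nM + b-AHA-H3(1-15)K9me1 75 nM, 30 min RT; compound added, 30 min RT; streptavidin donor/Ni-chelate acceptor beads 10 ug/mL each final, 30 min RT dark; AlphaScreen read.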
BAZ2B inh: qHTS Assay for Inhibitors of BAZ2B. Potency, µM (doses to about 114 µM), for inactives: at the highest dose activity change, negative = inhibition, hits mostly inhibitors. actives 4.4% (n = 360,000). AlphaScreen BAZ2B-H3K14Ac peptide displacement. Bromodomain adjacent to zinc finger domain protein 2B (Homo sapiens), Q9UIF8; further: potency means the concentration at half of the fitted maximal effect; on the % scale 0 is the no-effect control and ±100 the full control effect; nearly all actives have a fitted effect of over 60% in size
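In this displacement format the biotinylated H3(5-23) peptide acetylated at Lys14 serves as ligand at 50 nM, with BAZ2B at 50 nM in PBS pH 7.4 containing 0.01% Tween-20. Donor and acceptor beads are 10 ug/mL final.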
Numbers without * were called inactive; ? = inconclusive; . = not tested or not shown; ! = not confirmed by another sample; [ ] = dose if it differs, or a comment. Hits are enriched below; roughly 11% of the tested compounds scored in any of these assays. Unless noted, the call rests on the fitted dose curve; in most records, active means well fitted inhibition curve with a large enough effect; inconclusive means small, poorly fitted or top-dose-only effect; inactive means no such curve, though single readings can be large or run the other way.

SMILES | G9a inh | HP1b binding inh | PI5P4Ka inh | JMJD2A Tudor inh | L3MBTL1 block | BAZ2B inh
O=c1[nH]c(=S)n(C2CC2)c(O)c1/C=N/Nc1ccccc1 | 1.4µM* | -1% | -13 | ? | -5% | -34%
CC(=O)OC1C[C@@]2(C)C(c3ccoc3)C[C@H]3O[C@@]32[C@@]2(C)C(=O)C(O)=C3C(C)(C)C(=O)C=C[C@]3(C)C12 (stereo partly specified) | -42%[2.33 µM] | . | . | . | . | .
CCCCC(CC)CNCC(O)c1ccccc1 (stereo unspecified) | 25µM* | -22% | -8 | 7.1µM* | 4% | .
O=C(O)CC(O)(CC(=O)O)C(=O)O | -3%[2.33 µM] | 6% | 0 | 79µM* | . | .
Cc1onc(-c2ccccc2Cl)c1C(=O)OCC(=O)c1ccc2c(c1)OCCO2 | 18% | -6% | 0 | ? | -7% | 16%
CN(C)c1ccc(C=C2C(=O)NC(=S)NC2=O)cc1[N+](=O)[O-] | 7.1µM* | ? | -75* | 35µM* | -29% | ?
O=C1NC(=O)N(Cc2ccco2)C(=O)/C1=C/c1cccn1CCOc1ccccc1Cl | ? | 25% | -52* | -25% | ? | 45µM*
CCCCc1nn2c(=O)cc(COC(=O)Cc3ccccc3)nc2s1 | 0%[59 µM] | -11% | . | -20% | . | -2%
O=c1[nH]c(=S)n(C2CC2)c(O)c1/C=N/Nc1cccc2ccccc12 | 1.4µM* | 3% | ? | ? | -25% | ?
N#Cc1cccc(NC(=O)N2CCCC3(CCN(C(=O)Oc4ccccc4)CC3)C2)c1 | -3%[12.7 µM] | . | . | . | . | .
CC(C)c1ccc(OCC(=O)N2CCN(CCc3ccncc3)CC2)cc1 | -4%[59 µM] | 37% | . | -11% | . | -27%
CC(C)C(=O)Nc1ccc([N+](=O)[O-])c(C(F)(F)F)c1 | 2.5µM*! | 34% | 9 | -12% | 13% | -11%
Cn1c(NN=O)nc2ccccc21 | 8.9µM* | -2% | -3 | ? | -14% | ?
CC(=O)OCOCC(=O)OCO[P+](=O)C(OCOC(C)=O)c1cc([N+](=O)[O-])ccc1Oc1ccc(Br)cc1 (stereo unspecified) | 14%[59 µM] | . | . | . | . | .
COc1ccc(CC(C)NCCc2ccc(OC)c(OC)c2)cc1 (stereo unspecified) | 20% | 39% | -2 | -69% | -4% | 10%
COc1ccc(CCN)cc1OC | 49%[59 µM] | 29% | 1 | -10% | . | -11%
CC(C)CC(NP(=O)(O)O[C@@H]1O[C@@H](C)[C@H](O)[C@@H](O)[C@H]1O)C(=O)NC(Cc1c[nH]c2ccccc12)C(=O)O (stereo partly specified) | 49%[59 µM] | . | . | . | . | .
NC[C@@H]1O[C@H](OC2[C@@H](CO)O[C@@H](OC3[C@H](O)[C@H](N)C[C@H](N)[C@H]3OC3O[C@H](CO)[C@@H](O)[C@H](O)[C@@H]3N)[C@H]2O)C(N)[C@H](O)[C@@H]1O (stereo partly specified) | 23%[59 µM] | . | . | . | . | .
CCOc1ccc(CN(CCc2ccc3c(c2)OCO3)Cc2ccc(OC)c(Br)c2)cc1 | ? | ? | . | 7.1µM* | . | ?
NS(=O)(=O)c1ccc(-c2ccc(C=C3C(=O)NC(=S)NC3=O)o2)cc1 | 2.5µM* | . | . | . | ? | 50µM*
CCCCC(=O)N/N=C/c1c(O)n(-c2cccc3ccccc23)c(=O)[nH]c1=O | 20% | 44% | -1 | 79µM* | -20% | 79µM*
C=CCn1c(O)c(C(C)=O)c(=O)[nH]c1=O (tested in a mixture with another compound) | 45µM* | 14% | -16 | -26% | -2% | -38%
C/C(=N\N1CCCCCC1)c1c(O)n(C)c(=O)n(C)c1=O | 17%[12.7 µM] | . | . | . | . | -7%
Cc1ccc(CN2CCN(Cc3ccccc3F)CC2)cc1 | 13µM* | ? | 9 | 20µM* | 0% | 22µM*
CN(C)C(=O)Oc1cccc([N+](C)(C)C)c1 | -8%[59 µM] | 51% | -2 | 5% | -5% | -17%
SMILES | G9a inh | HP1b binding inh | PI5P4Ka inh | JMJD2A Tudor inh | L3MBTL1 block | BAZ2B inh
CC12C=CC(=O)C=C1CCC1C2=CCC2(C)C1CC[C@@H]2C(=O)CN1CCN(c2cc(N3CCCC3)nc(N3CCCC3)n2)CC1 (stereo partly specified) | 13µM* | . | . | . | . | .
[S]=[Sb][S][Sb]=[S] | -28%[12.7 µM] | . | . | . | . | .
O=c1n(Cl)c(=O)n(Cl)c(=O)n1Cl | 13µM* | . | . | . | . | .
CC1=NN(c2ccccc2)C(=O)C1/C=C1/C(=O)NC(=O)N(c2cccc(C)c2)C1=O (stereo unspecified) | -19%[59 µM] | . | . | . | -1% | ?
O=c1c2ccc(Cl)cc2[nH]c(=S)n1-c1cccnc1 | 20µM* | 22% | -5 | 18µM* | -8% | -21%
CCCCn1c(=O)c(C(=O)Nc2ccccc2N)c(O)c2ccccc21 | . | 46% | -8 | 2% | 20% | 50µM*
CC[N+](CC)(CC)CCOc1cccc(OCC[N+](CC)(CC)CC)c1OCC[N+](CC)(CC)CC | 5.3µM*! | 25% | 21 | 22µM* | 0% | -38%
Cc1nc2ccccc2c(=O)n1-c1cc([N+](=O)[O-])cc([N+](=O)[O-])c1 | 14%[59 µM] | 38% | 2 | -8% | 1% | -32%
O=C(O)CCn1cc(C=C2C(=O)NC(=O)NC2=O)c(-c2ccc(Br)cc2)n1 | 10µM* | 57% | ? | 0% | 10% | -30%
COc1ccccc1CN1CC[C@@]2(CCCN(C(=O)Oc3ccccc3)C2)C1 | 6%[12.7 µM] | . | . | . | . | .
C=C(C)[C@H]1[C@H]2OC(=O)[C@@H]1[C@]1(O)C[C@H]3O[C@]34C(=O)O[C@H]2[C@@]14C | 20%[21.5 µM] | . | . | . | . | .
S=P(c1ccccc1)(c1ccccc1)c1c[n+](Cc2ccccc2)c2ccccn12 | . | . | . | -16% | . | .
NS(=O)(=O)c1ccc(-c2ccc(C=C3C(=O)NC(=O)NC3=O)o2)cc1 | 10µM* | 12% | -64* | ? | 11% | -34%
COc1ccccc1N1CCN(Cc2ccc(Cl)cc2Cl)CC1 | 22µM* | ? | . | 22µM* | . | ?
C[N+](C)(C)CC(=O)O | 40µM*! | 15% | 1 | -31% | 7% | 7%
Cc1oc(-c2ccc(Cl)cc2)nc1CN1CCC(C(=O)NCCCN2CCN(c3cccc(Cl)c3)CC2)CC1 | 10µM* | -12% | . | ? | . | ?
C[C@H]1CN(C2CCC(C#N)(c3ccc(F)cc3)CC2)CC[C@@]1(C(=O)O)c1ccccc1 (stereo partly specified) | 25%[21.5 µM] | . | . | . | . | .
Cc1ccc(NC(=O)CCCn2c(=O)oc3ccccc32)c(O)c1 | 21% | 30% | -1 | -13% | . | ?

Screening data as filed in PubChem BioAssay.
